# Test results from PubChem BioAssay (NCI).
# The panel holds about 83,000 compounds, 20% with a hit somewhere; the sample as a whole holds those more often.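 48-hour exposure, single concentration, 96-well plates; percent growth endpoint where 0 means no net growth. Active: below 10.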 A number with no mark means an inactive call. Active and inactive are the calls of the source.
# Tested on: M14 melanoma
# Experiment: NCI-60 one-dose screen, 48 h (100 = growth as untreated, 0 = no growth, -100 = all killed)
# Details: 10 µM unless noted
# Method: Growth inhibition of the M14 human tumor cell line is measured as a screen for anti-cancer activity. Cells are grown in 96 well plates and exposed to the test compound for 48 hours. Compounds are tested at a single concentration, which is 10^-5 M for most compounds. The reported endpoint is percent growth (GI% or GIPRCNT), where numbers from 0 - 100% represent growth inhibition, and numbers from -100% - 0 represent cell death. For example, a value of 40 represents 60% growth inhibition. A value of 0 means no net growth occurred over the course of the experiment. A value of -40 indicates 40% of cells at the beginning of the experiment died by the end of the experiment. A value of -100 means all cells are dead at the end of the experiment.
# NCI-60 Human Tumor Cell Lines Screen was performed using the standard one-dose NCI protocol, which is described in more detail at https://dtp.cancer.gov/discovery_development/nci-60/default.htm.
# Compounds with GIPRCNT values below 10 were considered active. Activity score was based on GIPRCNT using the following formula: […]
# Score is 0 for GIPRCNT values of 100 or above, 50 for GIPRCNT values of 0, and 100 for GIPRCNT values of -100.
row,Compound,growth
1,CCCN1CCN(c2ccc3nc(-c4ccc5nc(-c6ccc(OCC)cc6)[nH]c5c4)[nH]c3c2)CC1,-27.2% (active)
2,Cc1cc(NS(=O)(=O)c2ccc(-c3cnc(C4CC4)o3)cc2)ccc1Cl,4.78% (active)
3,CC(=O)c1cc(C(=O)c2ccc3c(c2)Sc2ccccc2N3)n2ccccc12,20.1%
4,NCCNc1nc(Nc2ccc(-c3nc4ccccc4[nH]3)cc2)c2cn[nH]c2n1,96.1%
5,O=C1/C(=C(/c2ccccc2)N2CCOCC2)Cc2ccccc21,-34.7% (active)
6,CCC([N+](=O)[O-])S(=O)(=O)c1ccc(C)cc1 (stereo not given),103%
7,COc1ccc(O)c(N=Nc2nccs2)c1,105%
8,Cc1c(/C=C/[N+](=O)[O-])ccc2c1[nH]c1ccccc12,37.7%
9,O=C(/C=C/c1cc(CN2CCOCC2)c(O)c2ncccc12)c1cc(CN2CCOCC2)c(O)c2ncccc12,31.3%
10,N=C(N)c1ccc(-c2ccc(-c3ccc4ccccc4c3)s2)s1,39.7%
11,COc1ccc(NC(=O)c2ccc(/C=C/C(=O)c3ncc[nH]3)cc2)cc1,87.3%
12,CCCn1c(=O)[nH]c(N)c([C@H]2c3ccccc3Oc3[nH]c(=O)n(CCC)c(=O)c32)c1=O,83.8%
13,COc1cc(C(=O)/C=C/c2cccnc2Nc2ccc(Cl)cc2)cc(OC)c1OC,-47.4% (active)
14,COc1cccc(/C=C2\SC(=Nc3ccc(NC(C)=O)cc3)NC2=O)c1OC,98.1%
15,CCn1c(Cc2ccccc2Nc2c(Cl)cccc2Cl)nnc1SCC(=O)NN1C(=O)/C(=C/c2cc(OC)c(O)c(OC)c2)SC1=S,19.5%
16,O=C(N(c1ccccc1)c1ccccc1)n1ccc2nc(Cl)nc(Cl)c21,69.9%
17,CCOc1cc2c(cc1OCC)C(c1cc(OC)c(O)cc1Cl)NCC2 (stereo not given),80.2%
18,CCc1c(Nc2ccccc2C)nc(N)[nH]c1=O,106%
19,N#CN1CC[C@H](C(=O)Nc2cc3cc(C(N)=O)ccc3cn2)C1,-26.5% (active)
20,CCOc1cc2ncc(C#N)c(Nc3ccc(OCc4cccc(F)c4)c(Cl)c3)c2cc1NC(=O)CC1CCSS1 (stereo not given),-68.5% (active)

row,Compound,growth
1,CC1=CC(=NN=c2cc(C)n([O-])c(C)c2)C=C(C)[N+]1=O,77.2%
2,c1ccc(-c2cc3n4c(-c5ccccc5)nn(-c5ccccc5)c4cnc-3n2)cc1,71.4%
3,CC/C=C\C[C@H]1C/C=C2/C(=O)C=C[C@H]2C/C=C\CCCC(=O)O1,19.1%
4,COc1ccc(/C=C(\C#N)C(=O)Nc2cccc(Nc3nc(SC)nc(-c4cccc([N+](=O)[O-])c4)c3C#N)c2)cc1OC,91.5%
5,COc1ccc(CCNc2nc3c(c(=O)n(Cc4ccc(Br)cc4)c(=O)n3C)n2C)cc1OC,101%
6,COc1cc2nc(N3CCCC3)nc(NCCc3ccccc3)c2cc1OC,78.4%
7,OC(COc1cccc2ccccc12)CN1CCN(c2ccccc2Cl)CC1 (stereo not given),84.7%
8,CSc1nc(-c2cccc(NC(=O)CCl)c2)c(C#N)c(=O)n1C,56.8%
9,CCCCC(=O)OCC1OC(n2cnc3c(=S)nc[nH]c32)C(OC(=O)CCCC)C1OC(=O)CCCC (stereo not given),10.4%
10,Cc1ccc(NC(=O)C2CCC(CN3CCN(C)CC3)CC2)cc1Nc1nccc(-c2cccnc2)n1 (stereo not given),98.8%
11,OCCNc1nccc(N2CCN(c3ccnc4cc(Cl)ccc34)CC2)n1,68.7%
12,O=C1Nc2c(ccc(Cl)c2Cl)/C1=C\c1ccc(C(F)(F)F)cc1,98%
13,O=C(CCN1C(=O)/C(=C/c2ccc(Cl)cc2)SC1=S)NCCCN1CCOCC1,103%
14,Cc1ccc(NS(=O)(=O)c2ccc(-c3cnc(C4CC4)o3)cc2)cc1C,25.6%
15,COc1ccc(Nc2cc(C)nc(N3CCN(c4ccnc5cc(Cl)ccc45)CC3)n2)cc1,27.3%
16,Nc1ccc(-c2cc3c(NCc4ccccc4)ncnc3s2)cc1,103%
17,CC(=O)Nc1ccc(-n2c(O)c(/C=N/NC(=O)Cc3ccccc3Nc3c(Cl)cccc3Cl)sc2=S)cc1,103%
18,O=C1/C(=C/c2ccc3c(c2)OCO3)SC(=S)N1CCc1ccc(O)cc1,94.4%
19,NC(=NC1C2CC3CC(C2)CC1C3)Nc1ccc(I)cc1 (stereo not given),2.98% (active)
20,COc1ccc(C2CC(c3ccc(Cl)cc3)=NN2/C=C2\SC(=S)N(NC(=O)Cc3ccccc3Nc3c(Cl)cccc3Cl)C2=O)cc1 (stereo not given),65.9%
